PubChem BioAssay (Tox21)
Where “and” joins values, the source holds several entries; their conditions need not be identical. Identical values can stand only once. The source holds several records for some structures; these can differ, active in one and inactive in another. Calls of active or inactive are those of the source. A call without a number means that no potency is given here. Unless noted, the call rests on the fitted dose curve; in most records, active means well fitted curve in the direction sought with a large enough effect in the repeat runs; inconclusive means weak or mixed curves; inactive means no such curve, though single readings can be large; an effect the other way counts as inactive or inconclusive.

Legend:
[1] = qHTS assay to identify small molecule antagonists of the thyroid receptor (TR) signaling pathway (AID 743065); further: nearly all actives have a fitted effect of over 55% in size; further: potency means the concentration at half of the fitted maximal effect
Outline: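 GH3.TRE-Luc rat pituitary cells carrying two TR response elements driving luciferase were plated for 4 h, given compound plus 1 nM T3 (final), and incubated 23.5 h at 37 C. ONE-Glo luminescence measured reporter inhibition; CellTiter-Fluor fluorescence tracked cytotoxicity.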

[2] = test system: thyroid hormone receptor (rat, GH3 cells); assay: qHTS assay to identify small molecule agonists of the thyroid receptor (TR) signaling pathway (AID 743066; calls by dose curve; further: potency means the concentration at half of the fitted maximal effect)
[3] = biological target: Estrogen receptor (Homo sapiens) (UniProt P03372); assay: qHTS assay to identify small molecule antagonists of the estrogen receptor alpha (ER-alpha) signaling pathway (AID 743069; active means well fitted curve in the direction sought with a large enough effect in the signal ratio in the repeat runs, not every such curve was filed as active; inconclusive means weak or mixed curves, or effect the other way; inactive means no such curve, though single readings can be large or run the other way; the % refers to the signal ratio)
Outline: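 HEK293 cells stably carrying an ER-alpha-UAS-bla beta-lactamase reporter were pre-cultured overnight in 2% charcoal-stripped FBS medium. Test compounds in DMSO were added together with 17beta-estradiol for 18 hr at 37C. Read-out was fluorescence after 2 hr with LiveBLAzer B/G FRET substrate at room temperature.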

[4] = qHTS assay to identify small molecule antagonists of the estrogen receptor alpha (ER-alpha) signaling pathway - cell viability counter screen (AID 743074; calls by dose curve; further: nearly all actives have a fitted effect of over 45% in size; further: potency means the concentration at half of the fitted maximal effect)
[5] = biological target: Estrogen receptor (Homo sapiens) (UniProt P03372); assay: qHTS assay to identify small molecule agonists of the estrogen receptor alpha (ER-alpha) signaling pathway (AID 743075; calls by dose curve; further: potency means the concentration at half of the fitted maximal effect)
[6] = biological target: Estrogen receptor (Homo sapiens) (UniProt P03372); assay: qHTS assay to identify small molecule agonists of the estrogen receptor alpha (ER-alpha) signaling pathway using the BG1 cell line (AID 743079); further: nearly all actives have a fitted effect of over 20% in size; further: potency means the concentration at half of the fitted maximal effect
[7] = qHTS assay to identify small molecule antagonists of the estrogen receptor alpha (ER-alpha) signaling pathway using the BG1 cell line (AID 743080; calls by dose curve;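 further: BG1 cells stimulated with 17beta-estradiol alongside compound; nearly all actives have a fitted effect of over 25% in size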; further: potency means the concentration at half of the fitted maximal effect)
Outline: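 BG1-Luc-4E2 cells (endogenous full-length ER-alpha, 4xERE luciferase) hormone-starved 5 days in charcoal-stripped FBS, plated 4,000/well for 24 h, then compound plus 17beta-estradiol for 21.5 h at 37 C; ONE-Glo luminescence read.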

[8] = qHTS assay to identify small molecule antagonists of the estrogen receptor alpha (ER-alpha) signaling pathway using the BG1 cell line - cell viability counter screen (AID 743081);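 further: compound given together with 17beta-estradiol as the ER stimulus; series mostly up to about 70 µM; nearly all actives have a fitted effect of over 45% in size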
[9] = biological target: Aromatase (Homo sapiens) (UniProt P11511); assay: qHTS assay to identify aromatase inhibitors (AID 743083); further: nearly all actives have a fitted effect of over 55% in size; further: potency means the concentration at half of the fitted maximal effect
[10] = qHTS assay to identify aromatase inhibitors - cell viability counter screen (AID 743084);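 further: cells stimulated with testosterone during compound exposure; nearly all actives have a fitted effect of over 55% in size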; further: potency means the concentration at half of the fitted maximal effect

Aromatase (Homo sapiens), sequence (P11511 whole entry, looked up): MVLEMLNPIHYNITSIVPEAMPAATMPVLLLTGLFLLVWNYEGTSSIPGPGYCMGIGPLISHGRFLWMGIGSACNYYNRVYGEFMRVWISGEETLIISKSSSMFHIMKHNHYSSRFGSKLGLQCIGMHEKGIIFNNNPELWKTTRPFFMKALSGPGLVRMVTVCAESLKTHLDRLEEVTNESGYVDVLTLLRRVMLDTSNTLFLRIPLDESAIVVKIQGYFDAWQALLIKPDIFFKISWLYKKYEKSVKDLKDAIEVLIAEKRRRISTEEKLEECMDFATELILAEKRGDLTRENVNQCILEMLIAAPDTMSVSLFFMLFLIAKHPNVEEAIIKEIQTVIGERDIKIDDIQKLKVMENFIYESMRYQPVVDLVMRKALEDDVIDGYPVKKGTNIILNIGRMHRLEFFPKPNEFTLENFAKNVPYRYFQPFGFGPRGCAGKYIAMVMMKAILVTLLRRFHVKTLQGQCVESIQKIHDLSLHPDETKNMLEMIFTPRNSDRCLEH
Estrogen receptor (Homo sapiens), sequence (P03372 whole entry, looked up): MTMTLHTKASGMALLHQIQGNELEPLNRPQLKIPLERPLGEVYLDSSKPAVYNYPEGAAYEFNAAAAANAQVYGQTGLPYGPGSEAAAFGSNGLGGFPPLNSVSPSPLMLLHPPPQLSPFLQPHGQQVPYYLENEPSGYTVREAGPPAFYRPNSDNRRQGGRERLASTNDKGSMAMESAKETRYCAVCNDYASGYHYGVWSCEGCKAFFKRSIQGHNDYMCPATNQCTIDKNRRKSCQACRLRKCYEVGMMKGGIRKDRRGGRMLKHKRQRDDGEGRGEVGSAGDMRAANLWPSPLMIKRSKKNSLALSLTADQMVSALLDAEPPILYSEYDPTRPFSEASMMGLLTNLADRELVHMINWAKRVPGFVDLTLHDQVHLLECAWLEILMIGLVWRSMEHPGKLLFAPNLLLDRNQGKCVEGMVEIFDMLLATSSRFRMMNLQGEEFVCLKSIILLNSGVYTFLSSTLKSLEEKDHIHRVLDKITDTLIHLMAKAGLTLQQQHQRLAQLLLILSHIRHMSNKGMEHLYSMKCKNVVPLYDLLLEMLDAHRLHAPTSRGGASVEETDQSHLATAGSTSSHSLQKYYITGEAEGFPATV

Compound | Potency [1] | Potency [2] | Potency [3] | Potency [4] | Potency [5] | Potency [6] | Potency [7] | Potency [8] | Potency [9] | Potency [10]
Oc1cccc(Cl)c1 | inactive | inactive | inactive | inactive | inactive | inactive | inactive | inactive | inactive | inactive
C[N+]1(CCC(C(N)=O)(c2ccccc2)c2ccccc2)CCCCC1 | inactive | inactive | inactive | inactive | inactive | inactive | inactive | inactive | inactive | inactive
CCOC(=O)c1cncn1C(C)c1ccccc1 (stereo not given) | inactive | inactive | inactive | inactive | inactive | inactive | inactive | inactive | inactive | inactive
CN[C@@H](C)[C@H](O)c1ccccc1 | inactive | inactive | inactive | inactive | inactive | 26.6 µM (active) | inactive | inactive | inactive | inactive
COC1CC(=C(c2cccs2)c2cccs2)C[N+](C)(C)C1 (stereo not given) | inactive | inactive | inactive | inactive | inactive | – | inactive | inactive | inactive | inactive
CCCCC#N | inactive | inactive | inactive | inactive | inactive | inactive | inactive | inactive | inactive | inactive
CN(C1CCCCC1)C1CCCCC1 | inactive | inactive | inactive | inactive | inactive | inactive | inactive | inactive | inactive | inactive
CC(C)OC(=O)Cc1ccccc1 | inactive | inactive | inactive | inactive | inactive | inactive | inactive | inactive | inactive | inactive
Cc1cccc(C)c1NC1=NCCCS1 | inactive | inactive | inactive | inactive | inactive | inactive | inactive | – | inactive | inactive
Cc1cnc(C2=NC(C)(C(C)C)C(=O)N2)c(C(=O)O)c1 (stereo not given) | inactive | inactive | inactive | inactive | inactive | – | inactive | inactive | inactive | inactive
CC(C)(c1ccccc1)c1cc(-n2nc3ccccc3n2)c(O)c(C(C)(C)c2ccccc2)c1 | inactive | inactive | inactive | inactive | inactive | inactive | inactive | inactive | inactive | inactive
CCCC(C)(COC(N)=O)COC(=O)NC(C)C (stereo not given) | inactive | inactive | inactive | inactive | inactive | inactive | inactive | inactive | inactive | inactive
CCc1ccccc1N | inactive | inactive | inactive | inactive | inactive | inactive | inactive | inactive | inactive | inactive
CCC(C)(C)c1ccc(O)c(C(C)(C)CC)c1 | 12.1 µM (active) and 12.2 µM (active) | inactive | inactive | inactive | inactive | inactive | 61.1 µM (active) | – | 60.4 µM (active) and 30.6 µM (active) | 42.8 µM (active) and 27.3 µM (active)
O=CC=O | inactive | inactive | inactive | inactive | inactive | inactive and 28.1 µM (active) | inactive | inactive | inactive | inactive
CCCCCCCCCCCCN(C)C | inactive | inactive | inactive | inactive | inactive | inactive | inactive | inactive | inactive | inactive
CCC[N+](CCC)(CCC)CCC | inactive | inactive | inactive | inactive | inactive | inactive | inactive | inactive | inactive | inactive
CCCCCCCCCCCCCCCl | inactive | inactive | inactive | inactive | inactive | inactive | inactive | inactive | inactive | inactive
Clc1ccccc1 | inactive | inactive | inactive | inactive | inactive | inactive | inactive | inactive | inactive | inactive
CC(O)CN1CCN(CC(=O)[O-])CCN(CC(=O)[O-])CCN(CC(=O)[O-])CC1.[Gd+3] (stereo not given) | inactive | inactive | inactive | inactive and 21.3 µM (active) | inactive and 23.9 µM [inconclusive] (active) | inactive and 5.31 µM (active) | inactive | inactive | inactive | inactive
COc1cc(CC(C)N)c(OC)cc1Br (stereo not given) | 35.5 µM (active) and 23.7 µM (active) | inactive | inactive | inactive | inactive | inactive | inactive | inactive | inactive | inactive
C=C(C)C(=O)OCCCCOC(=O)C(=C)C | inactive | inactive | inactive | inactive | inactive | inactive | inactive | inactive | – | inactive
O=[N+]([O-])c1cc(Cl)c(Cl)cc1Cl | inactive | inactive | inactive | inactive | inactive | inactive | inactive | inactive | inactive | inactive
CC(C)(C)NCC(O)c1cc(Cl)c(N)c(C(F)(F)F)c1 (stereo not given) | inactive | inactive | inactive | inactive | inactive | inactive | inactive | – | inactive | –
C=CC(=O)NC(C)(C)CC(C)=O | inactive | inactive | inactive | inactive | inactive | inactive | inactive | inactive | inactive | inactive
C=CCc1ccccc1O | inactive | inactive | inactive | inactive | inactive | inactive | inactive | inactive | inactive | inactive
O=C=NC1CCCCC1 | inactive | inactive | inactive | inactive | inactive | 12.2 µM (active) | – | inactive | inactive | inactive
C#C[C@]1(O)CC[C@H]2[C@@H]3CCC4=CC(=O)CCC4=C3C=C[C@@]21CC | 23.7 µM (active) | inactive | – | inactive | 0.213 µM [inconclusive] (active) | 0.0422 µM (active) | 23.7 µM (active) | inactive | inactive | inactive

Compound | Potency [1] | Potency [2] | Potency [3] | Potency [4] | Potency [5] | Potency [6] | Potency [7] | Potency [8] | Potency [9] | Potency [10]
CCOC(=O)c1cn2nc(OP(=S)(OCC)OCC)cc2nc1C | inactive | inactive | – | inactive | inactive | inactive | inactive | inactive | inactive | inactive
CCOP(=S)(OCC)SCSc1cc(Cl)ccc1Cl | inactive | inactive | inactive | inactive | inactive | – | inactive | inactive | inactive | inactive
Nc1cc(Cl)cc(C(=O)O)c1Cl | inactive | inactive | – | inactive | – | – | – | inactive | inactive | inactive
C=CC(C)(CCC=C(C)C)OC(=O)c1ccccc1N (stereo not given) | inactive | inactive | – | inactive | – | – | – | inactive | inactive | inactive
CN(C)c1ccc(N=O)cc1 | 5.46 µM (active) and 12.2 µM (active) | 13.7 µM (active) | – | inactive | inactive | 12.2 µM (active) | – | – | 9.72 µM (active) and 21.7 µM (active) | 6.13 µM (active) and 15.4 µM (active)
Nc1ccc2c(c1)Cc1ccccc1-2 | inactive | inactive | inactive | inactive | – | 4.3 µM (active) | – | inactive | inactive | inactive
CCOc1cccc(C2(N3CCN(c4ccccc4)CC3)CCC(C)CC2)c1 (stereo not given) | inactive | inactive | inactive | – | inactive | inactive | – | inactive | inactive | inactive
NNCCO | inactive | inactive | inactive | inactive | inactive | – | inactive | inactive | inactive | inactive
CC(C)(C)OOC(C)(C)CCC(C)(C)OOC(C)(C)C | inactive | inactive | – | inactive | – | – | – | inactive | – | –
Cc1nnc(-c2ccccc2)c(=O)n1N | inactive | inactive | inactive | inactive | – | – | inactive | inactive | inactive | inactive
CCC1CCC(=O)O1 (stereo not given) | inactive | inactive | – | inactive | – | – | – | inactive | – | –
CCOP(=S)(OCC)Oc1ccc(S(C)=O)cc1 (stereo not given) | inactive | inactive | – | inactive | inactive | inactive | inactive | inactive | inactive | inactive
C1CCNCC1 | inactive | inactive | inactive | inactive | – | – | inactive | inactive | inactive | inactive
Cc1nc2ccccc2c(=O)n1-c1ccccc1Cl | inactive | inactive | inactive | – | inactive | 33.6 µM (active) | inactive | – | inactive | –
O=C(Cc1ccccc1)c1ccccc1 | inactive | inactive | – | inactive | inactive | – | – | inactive | inactive | inactive
OCC1CO1 (stereo not given) | inactive | inactive | – | inactive | inactive | inactive | inactive | inactive | inactive | inactive
COc1cc(C[C@@H](C)N)c(OC)cc1Br | 56 µM (active) | inactive | inactive | – | inactive | inactive | inactive | inactive | – | inactive
O=[N+]([O-])O[C@H]1CO[C@H]2[C@@H]1OC[C@H]2O[N+](=O)[O-] | inactive | inactive | inactive | inactive | inactive | – | inactive | inactive | inactive | inactive
O=C(O)CCCOc1ccc(Cl)cc1Cl | inactive | inactive | – | inactive | – | – | – | inactive | inactive | –
c1ccc2c(c1)-c1cccc3cccc-2c13 | inactive | inactive | – | inactive | – | – | – | inactive | inactive | inactive
Nc1cccc2ccccc12 | inactive | inactive | inactive | – | inactive | inactive | inactive | inactive | inactive | inactive
Clc1ccc2ccccc2c1 | inactive | inactive | inactive | inactive | inactive | – | inactive | inactive | inactive | inactive
O=C(Cl)OCCOCCOC(=O)Cl | inactive | 27.3 µM (active) | inactive | – | inactive | inactive | inactive | inactive | inactive | inactive
CC(=O)OC(c1ccccc1)C(Cl)(Cl)Cl (stereo not given) | inactive | inactive | inactive | inactive | inactive | – | 68.6 µM (active) | inactive | – | inactive
CC[N+]1(CCOC(=O)C(O)(c2ccccc2)c2ccccc2)CCCCC1 | inactive | inactive | inactive | inactive | – | 8.41 µM (active) | inactive | inactive | inactive | inactive
CN(C)N | inactive | inactive | – | inactive | – | – | – | inactive | inactive | inactive
CCCCCCCCCCCC[N+](C)(C)CCOc1ccccc1 | 10.6 µM (active) and 9.69 µM (active) | inactive | – | 19 µM (active) and 17.4 µM (active) | inactive | – | inactive | inactive | 21.1 µM (active) and 19.3 µM (active) | 26.6 µM (active) and 27.3 µM (active)
